Results published in PubChem BioAssay (Tox21).
Inconclusive results are not listed. Active and inactive are the calls of the source. Calls follow the shape of the dose curve; as a rule, active = well fitted curve in the direction sought with a large enough effect in the repeat runs; inconclusive = weak or mixed curves; inactive = no such curve, though single readings can be large; an effect the other way counts as inactive or inconclusive.

What was measured:
[1] = Caspase-3/7 induction in HepG2 cells by small molecules, qHTS assay (AID 1346978); also: nearly all actives have a fitted effect of over 15% in size
Method in brief: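 Wild-type HepG2 cells (2,000/well) were settled 5 h at 37 C, 5% CO2, then exposed to compounds in DMSO for 17 h. Caspase-3/7 activity was read by luminescence 30 min after adding Caspase-Glo 3/7 reagent at room temperature.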

[2] = Caspase-3/7 induction in CHO-K1 cells by small molecules, qHTS cell viability counter screen (AID 1346979); also: nearly all actives have a fitted effect of over 35% in size; also: potency is read from the fitted curve at half-maximal effect
Method in brief: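 Cytotoxicity counter screen run in parallel with the caspase-3/7 assay: CHO-K1 cells, 16hr compound treatment at 37C, then CellTiter-Fluor for 1hr before fluorescence reading.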

[3] = Caspase-3/7 induction in CHO-K1 cells by small molecules, qHTS assay (AID 1346980); also: nearly all actives have a fitted effect of over 15% in size
Method in brief: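 Wild-type cells were seeded at 1,500 per well and settled 5 hr at 37 C, 5% CO2, then exposed to DMSO-dissolved compounds for 17 hr. Caspase-Glo 3/7 reagent was added, and luminescence was read after 30min at room temperature.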

[4] = Caspase-3/7 induction in HepG2 cells by small molecules, qHTS cell viability counter screen (AID 1346981); also: nearly all actives have a fitted effect of over 30% in size; also: potency is read from the fitted curve at half-maximal effect; as to activity change, negative = cytotoxicity: series mostly up to about 92 µM
Method in brief: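 After a 5-hr attachment period at 37 C and 5% CO2, wild-type HepG2 cells received compounds in DMSO. Sixteen hours later CellTiter-Fluor was dispensed and the fluorescent signal quantified after a further hour.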

[5] = molecular target: Nuclear receptor subfamily 1 group I member 2 (Homo sapiens) (UniProt O75469); experiment: Human pregnane X receptor (PXR) small molecule agonists, qHTS assay (AID 1346982); also: nearly all actives have a fitted effect of over 35% in size; also: potency is read from the fitted curve at half-maximal effect
Method in brief: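 Tox21 qHTS; PXR-Luc HepG2; compounds pinned from DMSO; 24 hr, 37 C; ONE-Glo luciferase detection, 30 min room temperature.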

[6] = molecular target: Cytochrome P450 2D6 (Homo sapiens) (UniProt P10635); experiment: Cytochrome P450 Family 2 Subfamily D Member 6 (CYP2D6) small molecule antagonists: luciferase reporter qHTS assay (AID 1671196); also: nearly all actives have a fitted effect of over 50% in size; also: potency is read from the fitted curve at half-maximal effect; as to activity change, negative = inhibition: series mostly up to about 120 µM
Method in brief: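 Room-temperature luminescent CYP2D6 activity assay: compound preincubated 10 min with enzyme–substrate mix, NADPH-initiated reaction 1 h, detection reagent 20 min before reading.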

[7] = molecular target: Cytochrome P450 2C19 (Homo sapiens) (UniProt P33261); experiment: Cytochrome P450 Family 2 Subfamily C Member 19 (CYP2C19) small molecule antagonists: luciferase reporter qHTS assay (AID 1671197); also: nearly all actives have a fitted effect of over 65% in size; also: potency is read from the fitted curve at half-maximal effect; as to activity change, negative = inhibition: series mostly up to about 120 µM
Method in brief: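 Light output is proportional to CYP2C19 activity: proluciferin substrate is converted to luciferin, then detected by a luciferin detection reagent that also stops the 1 h, 37C NADPH-driven reaction. Ketoconazole serves as positive control.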

[8] = molecular target: Nuclear receptor subfamily 1 group I member 2 (Rattus norvegicus) (UniProt Q9R1A7); experiment: Rat pregnane X receptor (rPXR) activation by small molecules, qHTS assay (AID 1346983); settings: rPXR luciferase reporter cells, One-Glo luminescence, 24 h; max activation: stronger effect = higher value; also: nearly all actives have a fitted effect of over 20% in size
Method in brief: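 Cell-based rPXR luciferase reporter assay, 2,000 cells per well, rested 5hr at 37 C before compound addition in DMSO, then 24 hr at 37 C. One-Glo reagent was added and luminescence read after 30 min at room temperature.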

[9] = molecular target: Nuclear receptor subfamily 1 group I member 2 (Homo sapiens) (UniProt O75469); experiment: Human pregnane X receptor (PXR) activation by small molecules, qHTS assay (AID 1346985); also: nearly all actives have a fitted effect of over 40% in size
Method in brief: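 DPX-2 cells (HepG2 co-transfected with a PXR response element and a CYP3A4-promoter luciferase construct) were seeded at 2,000 per well, rested 5 hr at 37C, then exposed to DMSO-dissolved compounds for 24 hr. Activation was read as luciferase luminescence.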
% is scaled to controls: 0 for no effect and ±100 for the full control effect.

Cytochrome P450 2C19 (Homo sapiens), sequence (P33261 whole entry, looked up): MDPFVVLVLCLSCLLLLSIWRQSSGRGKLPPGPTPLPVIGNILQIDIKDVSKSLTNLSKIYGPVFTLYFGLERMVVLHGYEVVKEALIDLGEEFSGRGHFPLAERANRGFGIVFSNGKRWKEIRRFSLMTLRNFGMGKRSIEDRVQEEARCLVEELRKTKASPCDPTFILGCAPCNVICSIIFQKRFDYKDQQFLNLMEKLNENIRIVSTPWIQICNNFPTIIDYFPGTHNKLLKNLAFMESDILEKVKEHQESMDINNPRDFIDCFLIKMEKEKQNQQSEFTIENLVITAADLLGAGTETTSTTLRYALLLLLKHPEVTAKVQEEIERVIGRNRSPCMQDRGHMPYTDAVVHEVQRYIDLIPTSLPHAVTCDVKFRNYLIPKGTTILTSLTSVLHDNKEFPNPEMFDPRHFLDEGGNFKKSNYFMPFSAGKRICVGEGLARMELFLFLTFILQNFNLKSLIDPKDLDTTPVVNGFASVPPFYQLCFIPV
Cytochrome P450 2D6 (Homo sapiens), sequence (P10635 whole entry, looked up): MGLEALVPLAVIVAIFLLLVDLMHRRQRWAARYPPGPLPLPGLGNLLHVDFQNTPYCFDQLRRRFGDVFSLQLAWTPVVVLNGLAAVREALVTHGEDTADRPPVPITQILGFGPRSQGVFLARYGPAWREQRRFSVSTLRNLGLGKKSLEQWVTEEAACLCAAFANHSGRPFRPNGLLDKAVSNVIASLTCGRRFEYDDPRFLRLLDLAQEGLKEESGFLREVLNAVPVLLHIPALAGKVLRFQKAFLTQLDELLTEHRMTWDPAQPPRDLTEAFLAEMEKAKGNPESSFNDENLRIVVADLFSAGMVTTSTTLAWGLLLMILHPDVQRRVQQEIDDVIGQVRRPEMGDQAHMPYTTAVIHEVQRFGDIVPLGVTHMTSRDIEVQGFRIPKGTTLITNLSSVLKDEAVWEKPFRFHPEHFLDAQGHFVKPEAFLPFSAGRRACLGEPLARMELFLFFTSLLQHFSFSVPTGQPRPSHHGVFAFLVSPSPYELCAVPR
Nuclear receptor subfamily 1 group I member 2 (Homo sapiens), sequence (O75469 whole entry, looked up): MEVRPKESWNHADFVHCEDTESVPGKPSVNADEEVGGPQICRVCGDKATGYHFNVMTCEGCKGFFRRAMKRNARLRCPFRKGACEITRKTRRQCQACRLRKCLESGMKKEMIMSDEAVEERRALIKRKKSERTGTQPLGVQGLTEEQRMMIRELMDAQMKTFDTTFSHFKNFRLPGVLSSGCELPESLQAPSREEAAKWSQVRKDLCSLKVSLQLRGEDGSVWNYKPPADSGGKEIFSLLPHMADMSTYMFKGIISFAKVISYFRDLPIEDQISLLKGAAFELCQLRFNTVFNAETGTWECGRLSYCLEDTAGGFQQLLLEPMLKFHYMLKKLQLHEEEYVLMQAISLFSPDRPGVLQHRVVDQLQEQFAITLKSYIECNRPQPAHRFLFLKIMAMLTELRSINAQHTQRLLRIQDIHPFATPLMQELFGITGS
Nuclear receptor subfamily 1 group I member 2 (Rattus norvegicus), sequence (Q9R1A7 whole entry, looked up): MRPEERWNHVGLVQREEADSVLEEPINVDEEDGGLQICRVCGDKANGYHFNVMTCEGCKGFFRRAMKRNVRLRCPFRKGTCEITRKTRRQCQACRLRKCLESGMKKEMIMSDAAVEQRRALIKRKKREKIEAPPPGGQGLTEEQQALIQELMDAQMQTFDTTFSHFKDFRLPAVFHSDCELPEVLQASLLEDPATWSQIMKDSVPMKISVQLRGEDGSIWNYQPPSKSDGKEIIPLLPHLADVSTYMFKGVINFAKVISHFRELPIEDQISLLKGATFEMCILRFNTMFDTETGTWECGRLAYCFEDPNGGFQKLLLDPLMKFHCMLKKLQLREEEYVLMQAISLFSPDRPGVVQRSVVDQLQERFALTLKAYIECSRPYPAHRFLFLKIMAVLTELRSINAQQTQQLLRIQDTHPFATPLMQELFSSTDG

CC/C=C\CCOC(=O)CC
inactive: Potency [1] | Potency [2] | Potency [3] | Potency [4] | Potency [5] | Potency [6]

O=C(O)c1nc(Cl)c(Cl)c(Cl)c1Cl
active: Potency [6] 28.3 µM
inactive: Potency [1] | Potency [2] | Potency [3] | Potency [4] | Potency [5]

CCCCCCCCO[C@@H]1O[C@H](CO)[C@@H](O)[C@H](O)[C@H]1O
inactive: Potency [1] | Potency [2] | Potency [3] | Potency [4] | Potency [5] | Potency [6]

CC1=CC[C@H](C(C)C)C=C1
inactive: Potency [1] | Potency [2] | Potency [3] | Potency [4]
active: Potency [5] 27.3 µM | Potency [6] 56.4 µM | Potency [7] 39.9 µM

C[C@@H]1C[C@H]2[C@@H]3CCC4=CC(=O)C=C[C@]4(C)[C@@]3(F)[C@@H](O)C[C@]2(C)[C@@]1(O)C(=O)COC(=O)c1ccncc1
active: Potency [5] 1.33 µM | Potency [6] 11 µM
inactive: Potency [1] | Potency [2] | Potency [3] | Potency [4]

NS(=O)(=O)c1ccc(N2CCCCS2(=O)=O)cc1
inactive: Potency [1] | Potency [2] | Potency [3] | Potency [4] | Potency [5] | Potency [6]

Cc1ccccc1S(=O)(=O)O
inactive: Potency [1] | Potency [2] | Potency [3] | Potency [4] | Potency [5] | Potency [6]

COC(C)OC
inactive: Potency [1] | Potency [2] | Potency [3] | Potency [4] | Potency [5] | Potency [6] | Potency [7]

COc1ccnc(CS(=O)c2nc3ccc(OC(F)F)cc3[nH]2)c1OC (stereo not given)
inactive: Potency [1] | Potency [2] | Potency [3] | Potency [4] | Potency [5] | max activation [8] 0.184%
active: Potency [6] 2.75 µM

O=C1OC(=O)C2C3C=CC(C3)C12 (stereo not given)
inactive: Potency [1] | Potency [2] | Potency [3] | Potency [4] | Potency [5] | Potency [6]

CCCCCCCC/C=C\CCCCCCCC(=O)OCC
inactive: Potency [1] | Potency [2] | Potency [3] | Potency [4] | Potency [5] | Potency [6]

Brc1c2ccccc2c(Br)c2ccccc12
inactive: caspase activation [1] 0.0205% [at 8.39 µM] | activity change, negative = cytotoxicity [2] 14.3% [at 8.39 µM] | caspase-3/7 activation [3] -0.773% [at 8.39 µM] | activity change, negative = cytotoxicity [4] 5.61% [at 8.39 µM] | activation [5] 1.22% [at 8.39 µM] | activity change, negative = inhibition [6] 0.168% [at 10.5 µM] | activity change, negative = inhibition [7] -7.43% [at 10.5 µM]

CC[N+](C)(CC)CCOC(=O)C(O)(c1ccccc1)C1CCCCC1 (stereo not given)
active: Potency [6] 0.776 µM
inactive: Potency [1] | Potency [2] | Potency [3] | Potency [4] | Potency [5]

CCOc1ccc(N=Nc2ccc(/C=C/c3ccc(N=Nc4ccc(OCC)cc4)cc3S(=O)(=O)O)c(S(=O)(=O)O)c2)cc1
inactive: Potency [1] | Potency [3] | Potency [5] | Potency [6] | Potency [7]
active: Potency [2] 38 µM | Potency [4] 42.6 µM

OCc1cc(C(O)CNCCCCCCOCCCCc2ccccc2)ccc1O (stereo not given)
inactive: Potency [1] | Potency [3] | Potency [5] | max activation [8] 0.017% | Potency [9] | Potency [7]
active: Potency [2] 23.7 µM | Potency [4] 26.6 µM

CC(C)(CO)[N+](=O)[O-]
inactive: Potency [1] | Potency [2] | Potency [3] | Potency [4] | Potency [5] | Potency [6]

COS(=O)(=O)C(F)(F)F
inactive: Potency [1] | Potency [2] | Potency [3] | Potency [4] | Potency [5] | Potency [6] | Potency [7]

Nc1ccc(N)c2c1C(=O)c1ccccc1C2=O
active: Potency [2] 24.3 µM | Potency [4] 21.7 µM | Potency [6] 35.6 µM
inactive: Potency [1] | Potency [3] | Potency [5]

COc1ccc(C)cc1[N+](=O)[O-]
inactive: Potency [1] | Potency [2] | Potency [3] | Potency [4] | Potency [5] | Potency [6]

CCO[Si](CCCCl)(OCC)OCC
inactive: Potency [1] | Potency [2] | Potency [3] | Potency [4] | Potency [5]
active: Potency [6] 22.3 µM | Potency [7] 31.4 µM

O[C@@H](COc1cccc2ncccc12)CN1CCN(C2c3ccccc3[C@@H]3[C@H](c4ccccc42)C3(F)F)CC1 (stereo not given in full)
inactive: Potency [1] | Potency [3]
active: Potency [2] 16.8 µM | Potency [4] 21.1 µM | Potency [5] 1.19 µM | Potency [6] 11 µM | Potency [7] 21.9 µM

CCC(C)(C)CC
inactive: Potency [1] | Potency [2] | Potency [3] | Potency [4] | Potency [5] | Potency [6] | Potency [7]

COc1cc2nc(Cl)nc(N)c2cc1OC
inactive: Potency [1] | Potency [2] | Potency [3] | Potency [4] | Potency [5] | Potency [6] | Potency [7]

C=CCOC(=O)CCC1CCCCC1
inactive: Potency [1] | Potency [2] | Potency [3] | Potency [4] | Potency [5] | Potency [6] | Potency [7]

O=C(O)c1ccc(-n2nc(-c3ccccc3O)nc2-c2ccccc2O)cc1
active: Potency [2] 18.8 µM
inactive: Potency [1] | Potency [3] | Potency [4] | Potency [5] | Potency [6] | Potency [7]

CN(C)CCN(Cc1ccsc1)c1ccccn1
inactive: Potency [1] | Potency [2] | Potency [3] | Potency [4] | Potency [5] | Potency [7]
active: Potency [6] 3.89 µM

COCC(C)OC(C)=O (stereo not given)
inactive: Potency [1] | Potency [2] | Potency [3] | Potency [4] | Potency [5] | Potency [6] | Potency [7]

O=C(CS)Nc1ccccc1
active: Potency [7] 8.71 µM
inactive: Potency [1] | Potency [2] | Potency [3] | Potency [4] | Potency [5] | Potency [6]
